Many of the other results were omitted from the sample, so hits are more common in it than they were.
Pf Dd2 growth = Plasmodium falciparum Dd2 growth inhibition. P. falciparum Dd2 growth, SYBR Green, 72 h. Potency, µM (top dose mostly 28.9 µM), actives largely listed as inhibitors. actives 4.3% (n = 120,000). AID 1347417; active means well fitted inhibition curve with a large enough effect; further: nearly all actives have a fitted effect of over 65% in size
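Readout: SYBR Green fluorescence, 485 nm excitation, 535 nm emission, after ~16 h lysis at 37C. Before that, Dd2-infected red cells (2.5% hematocrit) grew 72 h with compound, 29 uM top final concentration.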
Numbers stand for hits; i = inactive; ! = a repeat was not active.

SMILES | Pf Dd2 growth
COc1cc(C2c3c(-c4ccc(C)cc4)n[nH]c3C(=O)N2c2ccc(F)cc2)ccc1O (stereo not drawn) | i
CCC(C)NC(=O)Cn1c(C)ccc(NC(=O)Nc2ccc(C)cc2)c1=O (stereo not drawn) | i
COc1ccc(OC2CN(C(=O)c3ccccc3OC)C2)cc1 | i
Cc1ccc(-c2cccc(CN3CCCC(c4nc5ccc(F)cc5c(=O)[nH]4)C3)c2)c(C)c1 (stereo not drawn) | 13µM!
Cc1ccccc1C(=O)N1CCC(c2nc3ccccc3s2)CC1 | 1.26µM
Cc1onc(-c2ccccc2)c1C(=O)N1CCCC2(CCOC2)C1 (stereo not drawn) | i
CCCN(Cc1nccn1C)C(=O)c1sc(C(C)C)nc1C | i
COc1ccc(-c2cc(N3CCCN(C(=O)c4ccccn4)CC3)n[nH]2)cc1 | i
COc1ccc(Cn2c(SCc3ccc(C(=O)NC4CCCC4)cc3)nc3ccncc32)cc1 | i
O=C(N1CCN(c2ncncn2)CC1)N(c1ccccc1)c1ccccc1 | i
O=C1Nc2ccccc2CC12CN(Cc1ccc(C(F)(F)F)cc1)C2 | i
COc1cccc(CCC(=O)N(C)C2CCc3nn(CC4CC4)c(=O)n3CC2)c1 (stereo not drawn) | i
CC#CCn1cc2c3c(cccc31)[C@H](CC(C)C)N[C@H](C(=O)NCc1cccs1)C2 | i
CCNC(=O)N1CCCC(O)(CNS(=O)(=O)c2cnn(CC)c2C)CC1 (stereo not drawn) | i
O=C([C@@H]1C[C@H](F)CN1C(=O)Nc1ccc(Br)cc1)N1CCCCC1 | i
O=C(CN1C(=O)CNC1=O)N1CCCC(Nc2ccc3c(c2)OCO3)C1 (stereo not drawn) | i
CN1Cc2cccn2CC1CNC(=O)Cc1cccc(F)c1 (stereo not drawn) | i
COCC1CN(Cc2cccnc2)CC12CCNCC2 (stereo not drawn) | i
CCC(C)NC(=O)C(NC(=O)c1ccccc1)C1CCN(C(=O)c2ccc(Cl)cc2)CC1 (stereo not drawn) | i
Fc1ccc(Nc2nc(-c3cccc(Cl)c3)c3c(n2)-c2ccccc2OC3)c(F)c1 | i
CN(C)CC(=O)N1Cc2ccccc2CC2(CCCN(C)C2)C1 (stereo not drawn) | i
CC(=O)N1CCN(C(=O)C2(C)CCc3cnc(Nc4ccccc4)nc32)CC1 (stereo not drawn) | i
CCN(CC)S(=O)(=O)c1ccc2oc(C(=O)Nc3ccc(Br)cc3F)c(C)c2c1 | i
CCOc1ccc(-c2cc3nc(C4CCN(C(=O)OC(C)(C)C)CC4)c(C(=O)Nc4ccc(C)cc4Cl)cn3n2)cc1 | 4µM
COC(=O)c1c(NC(=O)c2ccc(S(=O)(=O)N3CCCCC3)cc2)sc2c1CCN(C)C2 | 10µM
SMILES | Pf Dd2 growth
CCc1ccc(OCC2c3cc(OC)c(OC)cc3CCN2C(=O)Cc2ccc(OC)c(OC)c2)cc1 (stereo not drawn) | 8.91µM
C=CCNC(=O)N[C@H]1[C@H](O)[C@@H](N2CCCC2)[C@@H]2OC[C@H]1O2 | i
COc1ccc([N+](=O)[O-])cc1NC(c1nnc(-c2ccccc2)o1)c1ccccc1F (stereo not drawn) | 13µM
CN1C(=O)c2cccn2CC1CNS(=O)(=O)Cc1ccccc1F (stereo not drawn) | i
COc1cc(CN2C[C@@H]3C(=O)N(CCCN4CCCC4=O)C(=O)[C@@H]3C2)cc(OC)c1OC | i
CCCCN(C)C(=O)c1csc(N2CCN(c3ccccc3)CC2)n1 | 11.2µM
Cc1cnc(CC2CCN(S(=O)(=O)c3cn(C)cn3)C2)n1C(C)C (stereo not drawn) | i
Cc1ccc(C(=O)N2CCCC(c3nn[nH]n3)C2)cn1 (stereo not drawn) | i
CC1=C(C(=O)OCc2ccccc2)C(c2cccc(Cl)c2Cl)CC(=O)N1 (stereo not drawn) | i
Fc1ccc2cnc(N3CCC(N[C@H]4C[C@@H]5OCC[C@H]45)CC3)nc2c1 | 8.9µM
COc1ccccc1NC(=O)CSc1nc(-c2cccc(Cl)c2)nc2c1Cc1c(CO)cnc(C)c1O2 | i
Cc1cn2nc(-c3nc(C4CCCN(C(=O)c5sccc5C)C4)no3)cc2c(=O)[nH]1 (stereo not drawn) | 4.5µM
COc1ccc(C(=O)Nc2ccc([C@H]3OCC(=O)N(Cc4ccncc4)[C@@H]3CO)cc2)cc1OC | i
COc1cc(CNCCc2ccc(F)cc2)ccc1OCC(O)CN1CCSCC1 (stereo not drawn) | i
COc1cc(NC(=O)Cn2c(-c3ccccc3)nc(C)c(CCO)c2=O)cc(OC)c1OC | i
O=C(c1cc(COc2ccc3c(c2)OCO3)[nH]n1)N1CCCC1c1ccccn1 (stereo not drawn) | i
O=C(Nc1ccc(-c2nnc3n2CCCC3)cc1)Nc1ccccc1F | i
CCC1(N2CCN(C(=O)c3ccncc3)CC2)CCN(CCC(C)C)C1 (stereo not drawn) | i
O=C1NCc2ccccc2CC12CCN(Cc1cc(O)ccc1[N+](=O)[O-])C2 (stereo not drawn) | i
CCn1c(CN2CCOCC2)nc2cc(NC(=O)c3cc(OC)c(OC)c(OC)c3)ccc21 | i
O=C(NCc1ccc(OC(F)(F)F)cc1)N1CCCC(Cn2cnc3cccnc32)C1 (stereo not drawn) | 7.08µM
Cc1ccc([S+](=O)([O-])N2CCC3OCCN(C(C)C)C(=O)C3C2)cc1 (stereo not drawn) | i
CC(C)(C)OC(=O)N1CCC(c2c(C(=O)NCc3ccccc3)cnn2-c2ccccc2)CC1 | i
COc1ccc(CC(=O)Nc2nc3c(s2)C[C@@H]2[C@](C)(CO)[C@H](O)CC[C@@]2(C)[C@@H]3CC(=O)NCCNC(C)=O)cc1 | i
COCC(=O)N[C@H]1C[C@@H](CO)N(Cc2ccc(C)s2)C1 | i

Screening results: PubChem, National Center for Advancing Translational Sciences (NCATS)
